Assay outcomes: PubChem BioAssay, Broad Institute
C diff growth = blocks growth of Clostridium difficile. Clostridium difficile clinical isolate growth, OD600, 24 h; stronger effect = lower value. growth activity, negative = inhibition, % at 16 µg/mL (by protocol). actives 0.25% (n = 86,000). AID 1259249;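 active means mean growth activity at or below -80% and every replicate also at or below -80%; inconclusive means mean at or below -80% but some replicate above -80%; inactive means mean growth activity above -80%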;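 further: 0% = DMSO wells and -100% = levofloxacin 16 µg/mL wells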
Pf Dd2 inh = blocks growth of Plasmodium falciparum Dd2 parasites; activity change, % at 10 µM; P. falciparum Dd2 growth, SYBR Green, 72 h; stronger effect = lower value; actives 2.3% (n = 94,000); in the data active means activity change below about -80%; inconclusive means no clear call, values can overlap the other calls
T cruzi growth-1 = blocks T. cruzi growth in NIH3T3 culture; actives 5.9% (n = 77,000); AID 624255; T. cruzi beta-gal in NIH3T3, GalScreen luminescence, 90 h; inhibition, % at 8.34 µM;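 active means mean inhibition above about 93%, with at least 55% of replicates each passing it, limit read from the data, passing the limit was not always enough; inconclusive means only one of those two conditions holds; inactive means neither condition holds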
T cruzi growth-2 = Trypanosoma cruzi proliferation inhibition; shares compounds with T cruzi growth-1; T. cruzi beta-gal in NIH3T3, GalScreen luminescence, 90 h; inhibition, % at 8.35 µM; actives 72% (n = 5,600); AID 651739;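 active means mean replicate inhibition above about 95% and at least 55% of replicates individually reaching it, limit read from the data; inconclusive means only one of the two criteria is met; inactive means neither criterion is met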
T cruzi growth-3 = blocks T. cruzi growth in NIH3T3 host cells. actives 21% (n = 5,600). T. cruzi beta-gal in NIH3T3, GalScreen luminescence, 90 h. shares compounds with T cruzi growth-1. inhibition, % at 2.09 µM;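 active means mean inhibition above about 95%, with at least 55% of replicates also reaching it, limit read from the data; inconclusive means meets just one of the two conditions; inactive means meets neither condition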;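 further: plate controls were neutral control median for no effect and positive control median for full effect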
3T3 cytotox = cytotoxicity in mouse NIH/3T3 fibroblasts; shares compounds with T cruzi growth-1; NIH/3T3 viability, CellTiter-Glo ATP luminescence, 90 h; cytotoxicity (signal decrease), % at 8.35 µM; actives 14% (n = 5,600);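 active means mean signal decrease across replicates above about 35% based on untreated-well scatter, with enough replicates individually passing, limit read from the data; inconclusive means no rule stated though some were filed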;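 further: 0% = median of neutral control wells and 100% = median of positive control wells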
3T3 cytotox 2 = NIH/3T3 (mouse) viability loss | shares compounds with T cruzi growth-1 | NIH/3T3 viability, CellTiter-Glo ATP luminescence, 90 h | inhibition, % at 24.9 µM | actives 56% (n = 5,600);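 active means mean loss of cell viability signal at or above a set limit, and enough replicates individually reaching it; inconclusive means meets only the mean limit or only the replicate share; inactive means meets neither condition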;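 further: 0% = median of neutral control wells and 100% = median of positive control wells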
An asterisk follows results filed as active; ? = inconclusive; . = no result given. Rows were chosen to be rich in hits. Some 6.8% of all compounds tested hit in one or more screens of this group.

SMILES	C diff growth	Pf Dd2 inh	T cruzi growth-1	T cruzi growth-2	T cruzi growth-3	3T3 cytotox	3T3 cytotox 2
C[C@@H]1CCCCO[C@H](CN(C)Cc2ccc(C(=O)O)cc2)[C@@H](C)CN([C@H](C)CO)C(=O)c2cc(NS(=O)(=O)c3cccs3)ccc2O1	0	13	4	.	.	.	.
O=C(Nc1cc(F)ccc1F)N1CCCCN2[C@@H](CO)[C@@H](c3ccc(-c4cncnc4)cc3)[C@@H]2C1	-4	16	108*	-6	-13	-31	-6
CCC(=O)N1[C@@H]2CN(S(=O)(=O)c3ccccc3)c3ccccc3[C@@H]2[C@@H]1CO	-5	7	29	.	.	.	.
Cc1ccc(S(=O)(=O)N(C)C[C@H]2OCCCC[C@H](C)Oc3ccc(NS(=O)(=O)c4cccs4)cc3C(=O)N([C@H](C)CO)C[C@H]2C)cc1	.	-75	109*	103*	16	-37	-15
COc1ccc(S(=O)(=O)Nc2ccc3c(c2)C(=O)N([C@H](C)CO)C[C@@H](C)[C@H](CN(C)C(=O)Nc2ccc(C(F)(F)F)cc2)OCCCC[C@H](C)O3)cc1	13	-68	40	.	.	.	.
C[C@@H](NC(=O)C[C@H]1CC[C@@H]2[C@H](COC[C@H](O)CN2C(=O)Nc2ccccc2)O1)c1ccccc1	.	2	0	.	.	.	.
C[C@@H]1CN([C@H](C)CO)C(=O)c2cc(NS(=O)(=O)c3ccc(F)cc3)ccc2O[C@@H]1CN(C)Cc1ccc(C(=O)Nc2ccccc2N)cc1	5	-44	54	.	.	.	.
COc1ccc(S(=O)(=O)N(C)C[C@@H]2Oc3c(NS(=O)(=O)c4ccc(Cl)cc4)cccc3C(=O)N([C@@H](C)CO)C[C@@H]2C)cc1	52	17	34	.	.	.	.
O=C(CN1CCOCC1)N[C@@H]1CC[C@@H](CCNC(=O)C2CCCC2)O[C@H]1CO	-2	6	.	.	.	.	.
O=C(C1CCCC1)N1CCCCN2[C@@H](CO)[C@@H](c3ccc(-c4ccncc4)cc3)[C@@H]2C1	-7	12	49	.	.	.	.
C[C@H](CO)N1C[C@H](C)[C@H](CN(C)C(=O)Nc2ccc3c(c2)OCO3)OCCCC[C@H](C)Oc2ccc(NC(=O)Nc3ccccc3)cc2C1=O	-6	9	114*	112*	55	-15	-20
C[C@H]1CCCCO[C@@H](CN(C)C(=O)c2ccccc2)[C@@H](C)CN([C@@H](C)CO)C(=O)c2cc(NC(=O)Nc3ccc(F)cc3)ccc2O1	-13	-68	?	115*	12	3	15
C[C@@H]1CCCCO[C@H](CN(C)C(=O)Nc2cccc3ccccc23)[C@H](C)CN([C@@H](C)CO)C(=O)c2cc(NC(=O)c3ccccc3)ccc2O1	-5	-65	101*	109*	70	-7	-5
O=C(c1cccnc1)N1CC2(C1)[C@H](c1ccccc1)[C@H](CO)N2Cc1ccncc1	2	35	.	.	.	.	.
COc1ccc(C#Cc2ccc([C@@H]3[C@H]4CN(C(=O)Nc5cccc(F)c5)CCCCN4[C@H]3CO)cc2)cc1	53	-51	68	.	.	.	.
Cc1ccc(S(=O)(=O)N[C@@H]2CC[C@H](CC(=O)NCCCN(C)C)O[C@H]2CO)cc1	3	11	-53	.	.	.	.
C[C@H](CO)N1C[C@H](C)[C@@H](CN(C)C(=O)Nc2ccc(C(F)(F)F)cc2)OCCCC[C@H](C)Oc2ccc(NS(=O)(=O)c3ccccc3)cc2C1=O	1	-29	?	114*	71	21	14
C[C@H]1CN([C@@H](C)CO)S(=O)(=O)c2ccc(-c3ccccc3F)cc2O[C@H]1CN(C)Cc1ccncc1	-5	14	107*	99*	92	32	56*
CN(C)CC(=O)N1[C@@H](C#N)[C@@H](c2ccc(C#CC3CCCC3)cc2)[C@@H]1CO	14	9	92	.	.	.	.
C[C@@H]1CN([C@@H](C)CO)C(=O)c2cccc(NC(=O)Nc3ccccc3)c2O[C@@H]1CN(C)Cc1ccncc1	3	-26	-17	.	.	.	.
COc1ccc(NC(=O)Nc2ccc3c(c2)C(=O)N([C@H](C)CO)C[C@H](C)[C@@H](CN(C)C(=O)Nc2cccc4ccccc24)OCCCC[C@H](C)O3)cc1	0	-15	35	.	.	.	.
C[C@H](CO)N1C[C@H](C)[C@H](CN(C)Cc2ccc(C(=O)O)cc2)OCCCC[C@H](C)Oc2ccc(NC(=O)Nc3ccc(F)cc3)cc2C1=O	9	33	25	.	.	.	.
COCC(=O)N1[C@@H](CO)[C@@H](c2ccccc2)C12CN(C(=O)c1cccnc1)C2	-7	4	.	.	.	.	.
